According to PubChem BioAssay (NCI):
This is part of a sample that, as a whole, favours compounds with a hit. Of some 79,000 tested, about 15% had one in any assay. Unmarked numbers belong to inactive results. Cut-off read from the data, not from the text of the source: active = growth inhibition above about 70%; inactive = the rest.

Assay: NCI Yeast Anticancer Drug Screen. Data for the mlh1 rad18 strain (AID 175)
Conditions: S. cerevisiae mlh1 rad18 strain growth inhibition; at 50.0 µM; active compounds read high
Procedure, shortened: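 Genetically defined yeast (DNA repair-deficient) exposed to compounds; growth inhibition determined relative to vehicle.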

Row | Structure (SMILES) | growth inhibition [%]
1 | O=c1[nH]cc(Cl)cc1O | 4.9
2 | CCN(CC)c1ccc2nc3ccc(=[N+](CC)CC)cc-3oc2c1 | -258
3 | O=C1OC(=O)C2C1C1(Cl)C(Cl)=C(Cl)C2(Cl)C2C(=O)OC(=O)C21 (centres undefined) | -1.75
4 | CNc1nc(NC)c2cn[nH]c2n1 | 16.1
5 | CC1=CC(C)(C)NC(=S)N1c1ccc(S(=O)(=O)O)c2cccc(S(=O)(=O)O)c12 | -33.1
6 | CC(C)=NNc1ccc([N+](=O)[O-])cc1[N+](=O)[O-] | 44.3
7 | Cc1c(C(=O)O)c(=O)n(-c2ccccc2)n1C | 13.6
8 | O=c1cc(-c2ccccc2)[nH]c(=S)[nH]1 | -9.55
9 | C=CCNC(=O)c1ccc(OC)cc1 | 5.7
10 | CC[N+](C)(CC)CCO | 5.05
11 | Cc1cccc(C(=O)N(C(C)C)C(C)C)c1 | -0.35
12 | NC(C(=O)O)c1ccc([N+](=O)[O-])cc1 (centres undefined) | -14.7
13 | OC1OC(COC(c2ccccc2)(c2ccccc2)c2ccccc2)C(O)C(O)C1O (centres undefined) | -17
14 | Cc1ccc(/C(C#N)=C/c2ccc3c(c2)OCO3)cc1 | 21.2
15 | O=c1cc(-c2ccccc2)nc2cc(-c3ccco3)[nH]n12 | -3.85
16 | CCOC(=O)C(O)C(O)C(=O)OCC (centres undefined) | 7.85
17 | Oc1ccc(O)cc1 | 40.3
18 | COc1cccc(COC(=O)Nc2ccccc2)c1OC | 0.65
19 | CC(=O)Nc1cccc(NC(C)=O)n1 | 6.1
